The structures appear in SMILES notation. ± gives the standard deviation of the averaged measurements.

Sequence of DNA polymerase (P10443 whole entry): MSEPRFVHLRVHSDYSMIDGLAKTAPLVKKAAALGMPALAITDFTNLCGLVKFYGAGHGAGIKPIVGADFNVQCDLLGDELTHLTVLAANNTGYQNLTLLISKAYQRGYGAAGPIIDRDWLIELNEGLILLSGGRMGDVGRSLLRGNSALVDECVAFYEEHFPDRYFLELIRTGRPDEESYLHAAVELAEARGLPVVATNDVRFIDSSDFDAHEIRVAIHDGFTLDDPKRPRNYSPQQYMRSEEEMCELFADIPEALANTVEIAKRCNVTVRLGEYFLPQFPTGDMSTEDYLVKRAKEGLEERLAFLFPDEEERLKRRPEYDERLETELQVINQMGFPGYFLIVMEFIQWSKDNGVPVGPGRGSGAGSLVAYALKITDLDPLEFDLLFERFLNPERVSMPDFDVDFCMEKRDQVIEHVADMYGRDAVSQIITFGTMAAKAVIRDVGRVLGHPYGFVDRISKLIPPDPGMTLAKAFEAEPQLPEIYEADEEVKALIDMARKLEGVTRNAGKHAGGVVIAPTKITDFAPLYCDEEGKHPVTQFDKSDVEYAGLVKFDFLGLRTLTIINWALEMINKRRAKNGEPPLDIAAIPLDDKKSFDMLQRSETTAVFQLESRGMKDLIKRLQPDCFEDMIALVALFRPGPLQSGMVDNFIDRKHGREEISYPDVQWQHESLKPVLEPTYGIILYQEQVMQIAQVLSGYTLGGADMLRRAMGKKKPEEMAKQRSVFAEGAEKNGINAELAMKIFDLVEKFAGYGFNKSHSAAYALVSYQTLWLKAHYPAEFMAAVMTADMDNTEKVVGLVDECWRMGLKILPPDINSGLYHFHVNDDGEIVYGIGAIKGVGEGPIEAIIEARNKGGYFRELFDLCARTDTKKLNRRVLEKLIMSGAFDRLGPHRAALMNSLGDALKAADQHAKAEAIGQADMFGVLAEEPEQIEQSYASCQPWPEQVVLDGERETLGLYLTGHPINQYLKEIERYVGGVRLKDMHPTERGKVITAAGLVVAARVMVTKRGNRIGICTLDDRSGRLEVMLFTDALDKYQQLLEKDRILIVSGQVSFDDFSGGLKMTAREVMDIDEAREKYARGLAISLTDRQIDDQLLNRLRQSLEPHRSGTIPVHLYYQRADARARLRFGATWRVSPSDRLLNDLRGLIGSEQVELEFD
Sequence of DNA ligase (B1XA82 whole entry): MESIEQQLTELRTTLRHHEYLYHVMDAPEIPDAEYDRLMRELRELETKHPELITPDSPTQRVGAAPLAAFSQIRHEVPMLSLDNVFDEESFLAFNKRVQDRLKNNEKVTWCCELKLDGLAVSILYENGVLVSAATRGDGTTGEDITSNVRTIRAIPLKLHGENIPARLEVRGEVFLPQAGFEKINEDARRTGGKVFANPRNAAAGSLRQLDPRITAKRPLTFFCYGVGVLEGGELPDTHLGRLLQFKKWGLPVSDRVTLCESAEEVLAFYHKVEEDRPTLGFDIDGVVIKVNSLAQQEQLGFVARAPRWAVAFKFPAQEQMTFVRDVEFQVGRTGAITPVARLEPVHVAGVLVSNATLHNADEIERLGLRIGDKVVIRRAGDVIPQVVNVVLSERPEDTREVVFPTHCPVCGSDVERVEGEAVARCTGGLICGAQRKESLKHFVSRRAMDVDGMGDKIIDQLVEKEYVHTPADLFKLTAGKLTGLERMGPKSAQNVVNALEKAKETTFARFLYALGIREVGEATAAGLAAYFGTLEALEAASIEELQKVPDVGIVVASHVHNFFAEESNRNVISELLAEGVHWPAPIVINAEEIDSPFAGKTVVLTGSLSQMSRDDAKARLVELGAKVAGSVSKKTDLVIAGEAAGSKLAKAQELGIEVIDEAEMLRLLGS
Sequence of DNA helicase (P0ACB1 whole entry): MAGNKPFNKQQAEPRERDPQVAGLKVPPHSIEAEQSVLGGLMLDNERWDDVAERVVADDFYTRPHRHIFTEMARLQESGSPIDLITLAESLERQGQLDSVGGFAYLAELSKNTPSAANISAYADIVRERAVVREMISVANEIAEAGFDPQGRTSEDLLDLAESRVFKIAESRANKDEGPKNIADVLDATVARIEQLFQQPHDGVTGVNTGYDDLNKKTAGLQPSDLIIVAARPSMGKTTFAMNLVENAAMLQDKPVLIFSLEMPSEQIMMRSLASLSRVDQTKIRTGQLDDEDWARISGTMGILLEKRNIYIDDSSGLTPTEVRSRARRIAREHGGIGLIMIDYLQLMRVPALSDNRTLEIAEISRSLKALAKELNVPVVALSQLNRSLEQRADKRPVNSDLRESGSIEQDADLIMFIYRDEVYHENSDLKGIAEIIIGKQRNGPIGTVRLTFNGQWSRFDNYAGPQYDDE

One assay deals with DNA helicase (UniProt P0ACB1). Briefly: relative enzymatic activity vs untreated control (fraction); higher = less inhibition. The note with it: 100 µM; incubation time: 2 h at 37 C. Here is the method:
(§1)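 In vitro enzymatic inhibition assays (ProFoldin kits) for 12 purified essential E. coli enzymes or complexes, each treated with 218 active antibacterial compounds at 100 µM for 2 h at 37°C. Read-outs were fluorescence or absorbance (phosphate detection, dye binding), converted to activity via standard curves and expressed relative to untreated DMSO controls.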
The compound `Cn1ncnc2c(=O)n(C)c(=O)nc1-2` registered a relative enzymatic activity of 0.533 ± 0.13.

`COP(=S)(OC)Oc1cc(Cl)c(Cl)cc1Cl` registered a relative enzymatic activity of 0.105 ± 0.011.

On to `CC(=O)[O][Hg][c]1ccccc1`, for which the relative enzymatic activity was determined as 0.415 ± 0.038.

Consider `O=[N+]([O-])c1ccc(N(CCO)CCO)c2c1no[n+]2[O-]`, for which the relative enzymatic activity turned out to be 0.793 ± 0.094.

The compound `CCCCCCCCCCCCCCCC[N+](C)(C)C.[Br-]` had a relative enzymatic activity of 0.026 ± 0.0026.

Consider `O=C1C=C2C(=CCOC2O)O1` (stereo not drawn), for which the relative enzymatic activity was found to be 0.409 ± 0.021.

In turn, `CN[C@H]1C[C@@H](N)[C@H](O)[C@@H](O[C@@H]2O[C@H](CO)[C@H](O)[C@@H]3O[C@@]4(O[C@H]23)O[C@H]([C@@H](N)CO)[C@H](O)[C@H](O)[C@H]4O)[C@@H]1O` showed a relative enzymatic activity of 0.571 ± 0.16.

Take `CN1C(=O)[C@]23CC4=CC=C[C@H](O)[C@H]4N2C(=O)[C@@]1(CO)SS3`: the relative enzymatic activity came out at 0.55 ± 0.14.

With `Cc1nc2c(=O)n(C)c(=O)nc-2n(C)n1`, the relative enzymatic activity was found to be 0.6 ± 0.18.

As to `[O-][n+]1ccccc1[S][Zn][S]c1cccc[n+]1[O-]`, the relative enzymatic activity was 0.647 ± 0.14.

The compound `CCCCCCCCCCCCCCCC[n+]1ccccc1.[Cl-]` showed a relative enzymatic activity of 0.0141 ± 0.0023.

Take `CNC1C(O)C(OC2C(N)CC(N)C(OC3OC(C(C)O)C(O)C(O)C3N)C2O)OCC1(C)O` (stereo not drawn): the relative enzymatic activity came out at 0.447 ± 0.021.

`CCn1cc(C(=O)[O-])c(=O)c2cc3c(cc21)OCO3.[K+]` had a relative enzymatic activity of 0.576 ± 0.11.

In turn, `CN(C)[C@@H]1C(=O)[C@H](C(N)=O)C(=O)[C@@]2(O)C(=O)[C@@H]3C(=O)c4c(O)cccc4[C@@](C)(O)[C@H]3C[C@@H]12` registered a relative enzymatic activity of 0.615 ± 0.21.

Take `C[CH2][Hg][S]c1ccccc1C(=O)[O-].[Na+]`: the relative enzymatic activity came out at 0.749 ± 0.37.

The target in another assay is DNA ligase (UniProt B1XA82). Described as above. Conditions: 100 µM; incubation time: 2 h at 37 C. Here is the method:
as §1
`Cc1c(N)nc([C@H](CC(N)=O)NC[C@@H](N)C(N)=O)nc1C(=O)N[C@H](C(=O)N[C@@H](C)[C@H](O)[C@@H](C)C(=O)N[C@@H](C(=O)NCCc1nc(-c2nc(C(=O)NCCC[S+](C)C)cs2)cs1)[C@@H](C)O)[C@@H](O[C@H]1O[C@H](CO)[C@H](O)[C@@H](O)[C@H]1O[C@H]1O[C@H](CO)[C@@H](O)[C@H](OC(N)=O)[C@@H]1O)c1cnc[nH]1` showed a relative enzymatic activity of 1.121 ± 0.005.

Take `CN(C)[C@@H]1C(=O)[C@@H](C(N)=O)C(=O)[C@@]2(O)C(=O)[C@H]3C(=O)c4c(O)ccc(Cl)c4[C@@](C)(O)[C@H]3C[C@@H]12`: the relative enzymatic activity is 0.931 ± 0.077.

`O=S(=O)(O)O.Oc1cccc2cccnc12` gave a relative enzymatic activity of 1.05 ± 0.1.

With `CC(=O)Oc1ccc(Cl)c2cccnc12`, the relative enzymatic activity turned out to be 0.965 ± 0.18.

Take `CN(C)[C@@H]1C(=O)C(C(N)=O)=C(O)[C@@]2(O)C(O)=C3C(=O)c4c(O)cccc4[C@](C)(O)[C@H]3C[C@@H]12`: the relative enzymatic activity is 1.06 ± 0.1.

As for `Cc1c(N)nc([C@H](CC(N)=O)NC[C@@H](N)C(N)=O)nc1C(=O)N[C@H](C(=O)N[C@@H](C)[C@H](O)[C@@H](C)C(=O)N[C@@H](C(=O)NCCc1nc(-c2nc(C(=O)NCCC[S+](C)C)cs2)cs1)[C@@H](C)O)[C@@H](O[C@H]1O[C@H](CO)[C@H](O)[C@@H](O)[C@H]1O[C@H]1O[C@H](CO)[C@@H](O)[C@H](OC(N)=O)[C@@H]1O)c1c[nH]cn1`, the relative enzymatic activity was 1.26 ± 0.078.

For `Oc1cc(Cl)ccc1Oc1ccc(Cl)cc1Cl`, the relative enzymatic activity is 0.856 ± 0.26.

In turn, `O=[N+]([O-])C(Br)(CO)CO` showed a relative enzymatic activity of 0.897 ± 0.11.

As for `CCCCCCCCCCCCCCCC[n+]1ccccc1`, the relative enzymatic activity came out at 0.134 ± 0.0094.

On to `Cn1ncnc2c(=O)n(C)c(=O)nc1-2`, for which the relative enzymatic activity stood at 1.08 ± 0.28.

For `COP(=S)(OC)Oc1cc(Cl)c(Cl)cc1Cl`, the relative enzymatic activity is 0.991 ± 0.28.

On to `CC(=O)[O][Hg][c]1ccccc1`, for which the relative enzymatic activity stood at 1.16 ± 0.04.

`O=[N+]([O-])c1ccc(N(CCO)CCO)c2c1no[n+]2[O-]` had a relative enzymatic activity of 1.49 ± 0.15.

In turn, `CCCCCCCCCCCCCCCC[N+](C)(C)C.[Br-]` registered a relative enzymatic activity of 0.171 ± 0.036.

`O=C1C=C2C(=CCOC2O)O1` (stereo not drawn) yielded a relative enzymatic activity of 1.08 ± 0.17.

Regarding `CN[C@H]1C[C@@H](N)[C@H](O)[C@@H](O[C@@H]2O[C@H](CO)[C@H](O)[C@@H]3O[C@@]4(O[C@H]23)O[C@H]([C@@H](N)CO)[C@H](O)[C@H](O)[C@H]4O)[C@@H]1O`, the relative enzymatic activity worked out at 0.95 ± 0.14.

As to `CN1C(=O)[C@]23CC4=CC=C[C@H](O)[C@H]4N2C(=O)[C@@]1(CO)SS3`, the relative enzymatic activity stood at 1.06 ± 0.038.

Compound `Cc1nc2c(=O)n(C)c(=O)nc-2n(C)n1` gave a relative enzymatic activity of 0.827 ± 0.053.

In turn, `[O-][n+]1ccccc1[S][Zn][S]c1cccc[n+]1[O-]` registered a relative enzymatic activity of 1.08 ± 0.083.

The compound `CCCCCCCCCCCCCCCC[n+]1ccccc1.[Cl-]` yielded a relative enzymatic activity of 0.581 ± 0.2.

The compound `CNC1C(O)C(OC2C(N)CC(N)C(OC3OC(C(C)O)C(O)C(O)C3N)C2O)OCC1(C)O` (stereo not drawn) had a relative enzymatic activity of 1 ± 0.031.

In the case of `CCn1cc(C(=O)[O-])c(=O)c2cc3c(cc21)OCO3.[K+]`, the relative enzymatic activity turned out to be 1.21 ± 0.081.

Compound `CN(C)[C@@H]1C(=O)[C@H](C(N)=O)C(=O)[C@@]2(O)C(=O)[C@@H]3C(=O)c4c(O)cccc4[C@@](C)(O)[C@H]3C[C@@H]12` yielded a relative enzymatic activity of 0.943 ± 0.033.

With `C[CH2][Hg][S]c1ccccc1C(=O)[O-].[Na+]`, the relative enzymatic activity was found to be 1.12 ± 0.031.

A further assay addresses DNA polymerase (UniProt P10443). The description is as above. Conditions: 100 µM; incubation time: 2 h at 37 C. As to the method:
as §1
For the compound `Cc1c(N)nc([C@H](CC(N)=O)NC[C@@H](N)C(N)=O)nc1C(=O)N[C@H](C(=O)N[C@@H](C)[C@H](O)[C@@H](C)C(=O)N[C@@H](C(=O)NCCc1nc(-c2nc(C(=O)NCCC[S+](C)C)cs2)cs1)[C@@H](C)O)[C@@H](O[C@H]1O[C@H](CO)[C@H](O)[C@@H](O)[C@H]1O[C@H]1O[C@H](CO)[C@@H](O)[C@H](OC(N)=O)[C@@H]1O)c1cnc[nH]1`, the relative enzymatic activity turned out to be 0.911 ± 0.2.

In turn, `CN(C)[C@@H]1C(=O)[C@@H](C(N)=O)C(=O)[C@@]2(O)C(=O)[C@H]3C(=O)c4c(O)ccc(Cl)c4[C@@](C)(O)[C@H]3C[C@@H]12` displayed a relative enzymatic activity of 0.474 ± 0.67.

On to `O=S(=O)(O)O.Oc1cccc2cccnc12`, for which the relative enzymatic activity amounted to 1.34 ± 0.49.

As to `CC(=O)Oc1ccc(Cl)c2cccnc12`, the relative enzymatic activity came out at 1.09 ± 0.17.

As for `CN(C)[C@@H]1C(=O)C(C(N)=O)=C(O)[C@@]2(O)C(O)=C3C(=O)c4c(O)cccc4[C@](C)(O)[C@H]3C[C@@H]12`, the relative enzymatic activity was found to be 1.11 ± 0.24.

Regarding `Cc1c(N)nc([C@H](CC(N)=O)NC[C@@H](N)C(N)=O)nc1C(=O)N[C@H](C(=O)N[C@@H](C)[C@H](O)[C@@H](C)C(=O)N[C@@H](C(=O)NCCc1nc(-c2nc(C(=O)NCCC[S+](C)C)cs2)cs1)[C@@H](C)O)[C@@H](O[C@H]1O[C@H](CO)[C@H](O)[C@@H](O)[C@H]1O[C@H]1O[C@H](CO)[C@@H](O)[C@H](OC(N)=O)[C@@H]1O)c1c[nH]cn1`, the relative enzymatic activity is 0.485 ± 0.028.

For `Oc1cc(Cl)ccc1Oc1ccc(Cl)cc1Cl`, the relative enzymatic activity is 0.495 ± 0.69.

As for `O=[N+]([O-])C(Br)(CO)CO`, the relative enzymatic activity was determined as 0.327 ± 0.015.

For the compound `CCCCCCCCCCCCCCCC[n+]1ccccc1`, the relative enzymatic activity is 0.0267 ± 0.011.

`Cn1ncnc2c(=O)n(C)c(=O)nc1-2`: the relative enzymatic activity amounted to 0.994 ± 0.056.

Regarding `COP(=S)(OC)Oc1cc(Cl)c(Cl)cc1Cl`, the relative enzymatic activity came out at 1.39 ± 0.45.

Compound `CC(=O)[O][Hg][c]1ccccc1` came in with a relative enzymatic activity of 0.285 ± 0.017.

On to `O=[N+]([O-])c1ccc(N(CCO)CCO)c2c1no[n+]2[O-]`, for which the relative enzymatic activity was 0.69 ± 0.21.

In turn, `CCCCCCCCCCCCCCCC[N+](C)(C)C.[Br-]` yielded a relative enzymatic activity of 0.0569 ± 0.0052.

Turning to `O=C1C=C2C(=CCOC2O)O1` (stereo not drawn), the relative enzymatic activity turned out to be 0.547 ± 0.19.

In the case of `CN[C@H]1C[C@@H](N)[C@H](O)[C@@H](O[C@@H]2O[C@H](CO)[C@H](O)[C@@H]3O[C@@]4(O[C@H]23)O[C@H]([C@@H](N)CO)[C@H](O)[C@H](O)[C@H]4O)[C@@H]1O`, the relative enzymatic activity was 1.19 ± 0.24.

Compound `CN1C(=O)[C@]23CC4=CC=C[C@H](O)[C@H]4N2C(=O)[C@@]1(CO)SS3` came in with a relative enzymatic activity of 0.477 ± 0.68.

Regarding `Cc1nc2c(=O)n(C)c(=O)nc-2n(C)n1`, the relative enzymatic activity is 1.04 ± 0.11.

`[O-][n+]1ccccc1[S][Zn][S]c1cccc[n+]1[O-]` displayed a relative enzymatic activity of 1.1 ± 0.13.

In turn, `CCCCCCCCCCCCCCCC[n+]1ccccc1.[Cl-]` displayed a relative enzymatic activity of 0.0538 ± 0.0068.

`CNC1C(O)C(OC2C(N)CC(N)C(OC3OC(C(C)O)C(O)C(O)C3N)C2O)OCC1(C)O` (stereo not drawn) gave a relative enzymatic activity of 1.37 ± 0.52.

Consider `CCn1cc(C(=O)[O-])c(=O)c2cc3c(cc21)OCO3.[K+]`, for which the relative enzymatic activity stood at 1.08 ± 0.18.

`CN(C)[C@@H]1C(=O)[C@H](C(N)=O)C(=O)[C@@]2(O)C(=O)[C@@H]3C(=O)c4c(O)cccc4[C@@](C)(O)[C@H]3C[C@@H]12` displayed a relative enzymatic activity of 0.874 ± 0.1.

In turn, `C[CH2][Hg][S]c1ccccc1C(=O)[O-].[Na+]` displayed a relative enzymatic activity of 0.94 ± 0.3.
